Laboratory results taken from PubChem BioAssay (Tox21).
Inconclusive results are not listed. Calls of active or inactive are those of the source. Unless noted, calls come from the whole dose curve; as a rule, active = well fitted curve in the direction sought with a large enough effect in the repeat runs; inconclusive = weak or mixed curves; inactive = no such curve, though single readings can be large; an effect the other way counts as inactive or inconclusive.

Key:
[1] = qHTS assay to identify small molecule agonists of the hypoxia (HIF-1) signaling pathway - cell viability counter screen (AID 1224844; calls by dose curve; note: nearly all actives have a fitted effect of over 50% in size)
Outline: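 Same wells as the HIF-1 reporter screen; ME-180 cells carrying HRE-bla, 17 hr treatment at 37C; CellTiter-Glo luminescence read after 30 min at room temperature.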

[2] = qHTS assay to identify small molecule agonists of H2AX (AID 1224845; active = well fitted activation curve with a large enough effect in the signal ratio in the repeat runs, not every such curve was filed as active; the % refers to the signal ratio)
Outline: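 Wild-type CHO-K1 cells plated overnight, then exposed 3 hr at 37C to compounds at 15 concentrations (0.76% DMSO). Lysed, then HTRF anti-pH2AX(S139)-cryptate/anti-H2AX-d2 detection after 24 hr at room temperature; emissions 665 and 620 nm.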

[3] = qHTS assay to identify small molecule agonists of the hypoxia (HIF-1) signaling pathway (AID 1224846; active = well fitted activation curve with a large enough effect in the signal ratio in the repeat runs, not every such curve was filed as active; the % refers to the signal ratio)
Outline: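 In ME-180 cells bearing an HRE-bla construct, 17 h treatment with DMSO-dissolved compounds at 37C was followed by CCF4-AM loading to quantify reporter induction.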

[4] = qHTS assay to identify small molecule agonists of H2AX - cell viability counter screen (AID 1224847; calls by dose curve; note: top concentration of the series differs between compounds; nearly all actives have a fitted effect of over 30% in size)
Outline: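 Read-out: CellTiter-Glo luminescence, 30 min RT. Cells: wild-type CHO-K1, 1000/well, 10% FBS, plated overnight at 37C. Treatment: 15 concentrations, 3 hr, 37C, 0.76% DMSO.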

[5] = qHTS RealTime-Glo MT Cell Viability Assay in HepG2 cells - 24 hour (AID 1224867); note: nearly all actives have a fitted effect of over 50% in size
Outline: (§1)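 Luminescence read-out: viable HepG2 cells reduce a prosubstrate to a NanoLuc substrate, giving a signal proportional to live cell number. Reads taken at 0, 8, 16, 24, 32 and 40 h of compound exposure at 37 C.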

[6] = qHTS RealTime-Glo MT Cell Viability Assay in HEK293 cells - 32 hour (AID 1224868); note: top concentration of the series differs between compounds; nearly all actives have a fitted effect of over 50% in size
Outline: (§2)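 Nonlytic real-time viability readout: viable cells convert prosubstrate to NanoLuc substrate, giving luminescence proportional to live cell number. HEK293, 600 cells/well, compound added after 5 h, continuous culture at 37 C.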

[7] = A CellTox Green Cytotoxicity Assay to monitor cytotoxicity in HEK293 cells - 0 hour (AID 1224869); note: nearly all actives have a fitted effect of over 50% in size
Outline: (§3)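 Homogeneous no-lysis format: HEK293 cell suspension mixed with CellTox Green reagent, seeded, incubated 5 h at 37 C/5% CO2, then dosed by pintool with compound in DMSO.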

[8] = qHTS RealTime-Glo MT Cell Viability Assay in HepG2 cells - 40 hour (AID 1224870); note: nearly all actives have a fitted effect of over 50% in size
Outline: (§4)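 HepG2 cells mixed with RealTime-Glo MT reagents (NanoLuc plus cell-permeant prosubstrate) were seeded at 600 cells/well, incubated 5 h at 37 C/5% CO2, then pinned with compounds in DMSO; nonlytic luminescence tracked viability during 40 h treatment.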

[9] = A CellTox Green Cytotoxicity Assay to monitor cytotoxicity in HEK293 cells - 40 hour (AID 1224871); note: nearly all actives have a fitted effect of over 45% in size
Outline: as §3

[10] = qHTS RealTime-Glo MT Cell Viability Assay in HEK293 cells - 16 hour (AID 1224872)
Outline: as §2

[11] = qHTS RealTime-Glo MT Cell Viability Assay in HepG2 cells - 8 hour (AID 1224873); note: nearly all actives have a fitted effect of over 55% in size
Outline: as §4

[12] = qHTS RealTime-Glo MT Cell Viability Assay in HEK293 cells - 40 hour (AID 1224874); conditions: RealTime-Glo luminescence; max response: active compounds read low; note: nearly all actives have a fitted effect of over 50% in size
Outline: (§5)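 Measured as luminescence from the same continuously cultured HEK293 wells at successive time points (0, 8, 16, 24, 32, 40 h) after compound addition. Reagent present from seeding; dosing at 5 h; incubation 37 C.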

[13] = A CellTox Green Cytotoxicity Assay to monitor cytotoxicity in HEK293 cells - 24 hour (AID 1224875); note: series mostly up to about 77 µM; nearly all actives have a fitted effect of over 45% in size
Outline: as §3

[14] = A CellTox Green Cytotoxicity Assay to monitor cytotoxicity in HepG2 cells - 16 hour (AID 1224876); note: nearly all actives have a fitted effect of over 45% in size
Outline: (§6)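 Fluorescent DNA-binding dye, 600 HepG2 cells/well, 5 h preincubation then compound in DMSO; same plates read at 0–40 h, 37 C.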

[15] = qHTS RealTime-Glo MT Cell Viability Assay in HepG2 cells - 32 hour (AID 1224877); note: nearly all actives have a fitted effect of over 55% in size
Outline: as §1

[16] = A CellTox Green Cytotoxicity Assay to monitor cytotoxicity in HepG2 cells - 24 hour (AID 1224878); note: nearly all actives have a fitted effect of over 45% in size
Outline: as §6

[17] = A CellTox Green Cytotoxicity Assay to monitor cytotoxicity in HepG2 cells - 40 hour (AID 1224879); note: nearly all actives have a fitted effect of over 40% in size
Outline: as §6

[18] = qHTS RealTime-Glo MT Cell Viability Assay in HEK293 cells - 0 hour (AID 1224880)
Outline: as §5

[19] = qHTS assay to identify small molecule antagonists of the estrogen related receptor (ERR) signaling pathway from Tox21 library (AID 1224848); note: nearly all actives have a fitted effect of over 50% in size
Outline: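 First, 2,000 ERR cells per well were plated and held 6 h at 37 C/5% CO2. Next, compounds in DMSO were pinned in and left 18 h at 37 C. Finally, ONE-Glo was added and luminescence read after 30 min at room temperature.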

[20] = qHTS assay to identify small molecule agonists of the estrogen related receptor (ERR) signaling pathway from Tox21 library (AID 1224849; calls by dose curve; note: nearly all actives have a fitted effect of over 15% in size)
Outline: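 Reporter cells (ERR, NTP source) treated with Tox21 10K compounds 18 h, 37 C. Readout: ONE-Glo luminescence, 30 min RT.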
% is set by controls: 0 for no effect and ±100 for the full control effect.

OCCc1ccccn1
inactive: Potency [1] | Potency [2] | outcome [3] | outcome [4] | outcome [5] | Potency [6] | outcome [7] | Potency [8] | Potency [9] | Potency [10] | outcome [11] | max response [12] 3.13% | outcome [13] | outcome [14] | Potency [15] | outcome [16] | Potency [17] | Potency [18]

CNC(=O)Nc1ccc(Cl)c(Cl)c1
inactive: Potency [1] | Potency [2] | outcome [3] | outcome [4] | outcome [5] | Potency [6] | outcome [7] | Potency [8] | Potency [9] | Potency [10] | outcome [11] | max response [12] -26.8% | outcome [13] | outcome [14] | Potency [15] | outcome [16] | Potency [17] | Potency [18]

CC1=C(C/C=C(\C)CCC[C@H](C)CCC[C@H](C)CCCC(C)C)C(=O)c2ccccc2C1=O
inactive: Potency [1] | Potency [2] | outcome [3] | outcome [4] | Potency [19] | outcome [20] | outcome [7] | Potency [9] | outcome [11] | outcome [13] | outcome [14] | Potency [15] | outcome [16] | Potency [17] | Potency [18]

CCOC(=O)C1=NOC(c2ccccc2)(c2ccccc2)C1
inactive: Potency [1] | Potency [2] | outcome [3] | outcome [4] | outcome [5] | Potency [6] | outcome [7] | Potency [8] | Potency [9] | Potency [10] | outcome [11] | max response [12] 3.23% | outcome [13] | outcome [14] | Potency [15] | outcome [16] | Potency [17] | Potency [18]

CCCCCCCC1CCCC1=O (stereo unspecified)
inactive: Potency [1] | Potency [2] | outcome [3] | outcome [4] | outcome [5] | Potency [6] | outcome [7] | Potency [8] | Potency [9] | Potency [10] | outcome [11] | max response [12] 18.6% | outcome [13] | outcome [14] | Potency [15] | outcome [16] | Potency [17]

c1coc(CNc2ncnc3nc[nH]c23)c1
inactive: Potency [1] | Potency [2] | outcome [3] | outcome [4] | outcome [5] | Potency [6] | outcome [7] | Potency [8] | Potency [9] | Potency [10] | outcome [11] | max response [12] -15.6% | outcome [13] | outcome [14] | Potency [15] | outcome [16] | Potency [17] | Potency [18]

[Ca+2]
inactive: Potency [1] | Potency [2] | outcome [3] | outcome [4] | outcome [5] | Potency [6] | outcome [7] | Potency [8] | Potency [9] | Potency [10] | outcome [11] | max response [12] 5.91% | outcome [13] | outcome [14] | Potency [15] | outcome [16] | Potency [17] | Potency [18]

O=C1CCCCCCCCCCCCCCO1
inactive: Potency [1] | Potency [2] | outcome [3] | outcome [4] | outcome [5] | Potency [6] | outcome [7] | Potency [8] | Potency [9] | Potency [10] | outcome [11] | max response [12] 0.109% | outcome [13] | outcome [14] | Potency [15] | outcome [16] | Potency [17] | Potency [18]

CC/C=C\CCOC(C)OCC (stereo unspecified)
inactive: Potency [1] | Potency [2] | outcome [3] | outcome [4] | outcome [5] | Potency [6] | outcome [7] | Potency [8] | Potency [9] | Potency [10] | outcome [11] | max response [12] 3.36% | outcome [13] | outcome [14] | Potency [15] | outcome [16] | Potency [17] | Potency [18]

C=COCC1CCC(COC=C)CC1 (stereo unspecified)
inactive: Potency [1] | Potency [2] | outcome [3] | outcome [4] | Potency [19] | outcome [20] | Potency [6] | outcome [7] | Potency [8] | Potency [9] | outcome [11] | max response [12] -3.6% | outcome [13] | Potency [15]

CCCCCCCCCCCCCCCCCCO
inactive: Potency [1] | Potency [2] | outcome [3] | outcome [4] | outcome [5] | Potency [6] | outcome [7] | Potency [8] | Potency [9] | Potency [10] | outcome [11] | max response [12] -1.19% | outcome [13] | outcome [14] | Potency [15] | outcome [16] | Potency [17] | Potency [18]

O=[N+]([O-])c1cncn1CCN1CCOCC1
inactive: Potency [1] | Potency [2] | outcome [3] | outcome [4] | outcome [5] | Potency [6] | outcome [7] | Potency [8] | Potency [9] | Potency [10] | outcome [11] | max response [12] -2.63% | outcome [13] | outcome [14] | Potency [15] | outcome [16] | Potency [17] | Potency [18]

O=C(CO)[C@@H](O)[C@H](O)[C@H](O)CO
inactive: Potency [1] | Potency [2] | outcome [3] | outcome [4] | Potency [19] | outcome [20] | Potency [6] | outcome [7] | Potency [8] | Potency [9] | Potency [10] | outcome [11] | max response [12] 1.94% | outcome [13] | outcome [14] | Potency [15] | outcome [16] | Potency [17] | Potency [18]

[O-][n+]1cccc(CO)c1
inactive: Potency [1] | Potency [2] | outcome [3] | outcome [4] | outcome [5] | Potency [6] | outcome [7] | Potency [8] | Potency [9] | Potency [10] | outcome [11] | max response [12] 8.89% | outcome [13] | outcome [14] | Potency [15] | outcome [16] | Potency [17] | Potency [18]

O=C(c1ccccc1)C1(O)CCCCC1
inactive: Potency [1] | Potency [2] | outcome [3] | outcome [4] | outcome [5] | Potency [6] | outcome [7] | Potency [8] | Potency [9] | Potency [10] | outcome [11] | max response [12] -2.37% | outcome [13] | outcome [14] | Potency [15] | outcome [16] | Potency [17] | Potency [18]

Cc1cc(C)c(N=Nc2c(O)c(S(=O)(=O)O)cc3cc(S(=O)(=O)O)ccc23)cc1C
inactive: activity change, negative = cytotoxicity [1] -6.32% [at 6.97 µM] | activation (H2AX phosphorylation) [2] 1.25% [at 14 µM] | activation [3] -0.827% [at 7.01 µM] | activity change, negative = cytotoxicity [4] -10.4% [at 14 µM] | activity, negative = inhibition [19] -9.99% [at 8.39 µM] | activity change, positive = activation [20] -5.16% [at 8.39 µM] | cytotoxicity [7] 0.859% [at 6.97 µM] | activity change, negative = cytotoxic [8] -8.96% [at 6.97 µM] | cytotoxicity increase [9] 18.5% [at 6.97 µM] | activity change [13] 16.7% [at 6.97 µM] | cytotoxicity increase [14] 0.0418% [at 6.97 µM] | activity change, negative = cytotoxic [15] -2.9% [at 6.97 µM] | cytotoxicity [16] -2.84% [at 6.97 µM]
